Measured values from PubChem BioAssay (NCI).
“And” between values parts separate entries of the source, which are not always exact repeats. Equal values may be shown once. This is part of a sample that, as a whole, favours compounds with a hit. Of some 79,000 tested, about 15% had one in any assay. Cut-off read from the data, not from the text of the source: active = growth inhibition above about 70%; inactive = the rest.

Tests used:
[1] = NCI Yeast Anticancer Drug Screen. Data for the rad50 strain (AID 155);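 note: 0% = growth of vehicle-only cultures of the same strain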; settings: S. cerevisiae rad50 strain growth inhibition, active compounds read high; at 50.0 µM unless noted
Procedure, shortened: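 DNA repair mutant yeast, compound exposure, growth read-out; inhibition is taken relative to vehicle.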

[2] = NCI Yeast Anticancer Drug Screen. Data for the mec2-1 strain (AID 157); settings: S. cerevisiae mec2-1 strain, active compounds read high; at 50.0 µM unless noted
Procedure, shortened: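 Yeast mec2-1 mutant treated with compound. Readout: growth inhibition vs vehicle controls.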

[3] = NCI Yeast Anticancer Drug Screen. Data for the sgs1 mgt1 strain (AID 161);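 note: 0% = growth of cultures given vehicle only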; settings: S. cerevisiae sgs1 mgt1 strain, active compounds read high; at 50.0 µM unless noted
Procedure, shortened: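 Test agents were incubated with a DNA-repair-mutant yeast strain. Growth was then read and compared against vehicle-treated controls.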

[4] = NCI Yeast Anticancer Drug Screen. Data for the cln2 rad14 strain (AID 165);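 note: 0% = growth equal to vehicle treated cultures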; settings: S. cerevisiae cln2 rad14 strain, active compounds read high; at 50.0 µM unless noted
Procedure, shortened: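 cln2 rad14 yeast strain; compound exposure; growth inhibition read vs vehicle controls.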

[5] = NCI Yeast Anticancer Drug Screen. Data for the bub3 strain (AID 167); settings: S. cerevisiae bub3 mutant strain, active compounds read high; at 50.0 µM unless noted
Procedure, shortened: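 In this screen, a yeast mutant lacking normal mitotic checkpoint function is challenged with compound. Relative growth versus vehicle gives the inhibition value.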

[6] = NCI Yeast Anticancer Drug Screen. Data for the mlh1 rad18 strain (AID 175); settings: S. cerevisiae mlh1 rad18 strain growth inhibition, active compounds read high; at 50.0 µM unless noted
Procedure, shortened: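 Yeast w/ defined DNA-repair lesions; compound exposure; growth vs vehicle controls → % inhibition.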

Measured: growth inhibition

Cc1[nH]c2ccccc2c1/C=C/c1c[nH]c2ccccc12
inactive: [1] 22% | [2] 29.9% | [3] 27.1% | [4] 15.8% | [5] 55.5% | [6] 40.4%

OC(CN1CCCC1)c1ccccc1 (stereo not given)
inactive: [1] -1.8% | [2] -11.2% | [3] 15.9% | [4] 28.6% | [5] -0.25% | [6] -30.6%

CC(=O)NNS(=O)(=O)c1ccccc1
inactive: [1] 8.1% | [2] 28.6% | [3] 4.15% | [4] -1.15% | [5] -17.9% | [6] 16.8%

O=S(=O)(N/N=C1\CC2CCC1C2)c1ccccc1 (stereo not given)
inactive: [1] -7.05% | [2] -16.1% | [3] -16.9% | [4] 27.8% | [5] 21.4% | [6] 4.4%

CCC(=O)NC(Nc1ccccc1F)(C(F)(F)F)C(F)(F)F
inactive: [1] -29.2% | [2] -18.2% | [3] -18.1% | [4] -4% | [5] -41.9% | [6] -35.9%

O=C1/C(=C/c2cccc(Br)c2)Cc2ccccc21
inactive: [1] 20.9% | [2] -7.9% | [3] 12.3% | [4] 18.1% | [5] -1.35% | [6] 15.8%

O=C1NC(=O)[C@@]2(CC[C@@H](O)C2)c2ccncc21
inactive: [1] 3.55% | [2] -42.6% | [3] -10.2% | [4] 16.4% | [5] -33.2% | [6] -86.5%

O=CNNc1nn2cnnc2c2ccccc12
inactive: [1] -1% | [2] 9.95% | [3] -6.55% | [4] 11.9% | [5] -16.6% | [6] 9.6%

CCOC(=O)C(=CN1CCNC1=S)C(=O)OCC
inactive: [1] -30.6% | [2] -33.6% | [3] -25.6% | [4] -1.6% | [5] -15.8% | [6] -3.85%

CC(C)(C(N)C(=O)O)C(N)C(=O)O (stereo not given)
inactive: [1] 16.4% | [2] 4.8% | [3] -17.4% | [4] -11.9% | [5] -3.55% | [6] -8.8%

COC(=O)NC1C(OC(C)=O)C(OC(C)=O)C(COC(C)=O)OC1n1ccc(NC(C)=O)nc1=O (stereo not given)
inactive: [1] 8.65% | [2] 1.4% | [3] 5.9% | [4] 18.6% | [5] 0.15% | [6] 5.1%

Cc1ccc(S(=O)(=O)Oc2ccc(Cl)c(C)c2)cc1
inactive: [1] 39.5% and -16.1% | [2] 6% and -11.8% | [3] 35.4% and -25.1% | [4] 14.1% and -74.5% | [5] 38.9% and 14.8% | [6] 17.8% and 5.1%

COc1cc(C2c3cc4c(cc3OC3(O)CCCC23)OCO4)cc(OC)c1OC (stereo not given)
inactive: [1] -0.85% | [2] 3.55% | [3] 2.45% | [4] -25.1% | [5] 3.15% | [6] -2.25%

O=C1c2ccccc2NC(O)c2cccn21 (stereo not given)
inactive: [1] 0.3% | [2] 0.2% | [3] -3.75% | [4] -25.9% | [5] 11.4% | [6] -5.45%

NC(=O)C1(N2CCCCC2)CCNCC1
inactive: [1] 7.85% | [2] -16.5% | [3] -8.2% | [4] 6.9% | [5] -5.45% | [6] 3.95%

COc1ccc2c(c1)[n+](=O)c(C(=O)C/C(=N/NC(=O)c1ccccc1O)C(=O)Nc1ccc(Cl)c(C(F)(F)F)c1)c(C)n2[O-]
inactive: [1] 25.1% | [2] 9.4% | [3] 14.5% | [4] 8.75% | [5] 34.2% | [6] 1.35%

CC(Oc1ccc(OCC2CCCCC2)cc1)C(=O)N(CCO)CCO (stereo not given)
inactive: [1] 21.2% | [2] -19.9% | [3] 25.6% | [4] 11.9% | [5] -43.4% | [6] 6.65%

CCC1CC(C)=CCN1S(=O)(=O)c1ccc(C)cc1 (stereo not given)
inactive: [1] -12.6% | [2] -2.3% | [3] 4.4% | [4] 18.6% | [5] 12.2% | [6] 2.35%

CS(=O)(=O)OCC(Br)C(Br)COS(C)(=O)=O (stereo not given)
inactive: [1] 2.8% | [2] 5.2% | [3] 7.7% | [4] 26.4% | [5] -5.3% | [6] 10.2%

CC(C)(C)NC(=O)C(Br)c1ccccc1 (stereo not given)
inactive: [1] 0.05% | [2] 23.1% | [3] 33.8% | [4] -2.25% | [5] 54.1% | [6] 16%

Nc1ccc(C(=O)N/N=C/c2ccccc2O)cc1
inactive: [1] 16.9% | [2] 12.7% | [3] 4.15% | [4] 7.55% | [5] 0% | [6] 19.2%

CN(C)P1(=O)N(c2ccccc2)P(=O)(N(C)C)N1c1ccccc1 (stereo not given)
inactive: [1] -11.5% | [2] -32.1% | [3] -17.1% | [4] -1.55% | [5] -19.4% | [6] -34.7%

O=c1oc2ccccc2c(O)c1Cc1ccccc1Cc1c(O)c2ccccc2oc1=O
inactive: [1] 4.4% | [2] 4.65% | [3] -13.2% | [4] 10.9% | [5] -19.9% | [6] 65%

ClC1CCC[N-]C1.ClC1CCC[N-]C1.[Cl][Pt+2][Cl] (stereo not given)
inactive: [1] -7.1% | [2] 4.95% | [3] -9.7% | [4] -28.6% | [5] -3.6% | [6] -3.55%

Nc1nnc2nc(CC(=O)c3ccc(Cl)c(Cl)c3)/c(=C/C(=O)c3ccc(Cl)c(Cl)c3)n12
inactive: [1] 11.5% | [2] 12.3% | [3] -12.3% | [4] 17.2% | [5] 1.7% | [6] -10.2%

CC1=CC(=O)CC(C)(C)C1
inactive: [1] 1.45% | [2] 5.95% | [3] -1.7% | [4] 6.4% | [5] 17.1% | [6] 3.45%

CC(C)(C)NSc1nc2ccccc2s1
inactive: [1] -21.8% | [2] 2.45% | [3] -12.7% | [4] 4.2% | [5] -2.5% | [6] -8.5%

C=CCOc1cc2c(cc1C(CC)c1ccc(OCc3ccccc3)cc1)OCO2 (stereo not given)
inactive: [1] 31.9% | [2] 5.2% | [3] -2.85% | [4] 13.9% | [5] 0.9% | [6] -10.2%

CC(C)(CO)N=Cc1ccccc1O
inactive: [1] -0.25% | [2] -1.6% | [3] -14.2% | [4] -3.8% | [5] -13.3% | [6] 6.35%

CCOC(=O)Nc1ccccc1OCC
inactive: [1] -10.6% | [2] 2% | [3] -4.3% | [4] -90% | [5] 6.2% | [6] -3.45%

O=C1CCCC/C1=C/C=C/c1ccccc1
inactive: [1] 10.1% | [2] 21.8% | [3] 23.1% | [4] -33.5% | [5] -29.9% | [6] 6.75%

CC(C)(C)NC(=O)CCCl
inactive: [1] 16.4% | [2] 14.4% | [3] 16.5% | [4] 5.6% | [5] 1.8% | [6] 41.8%

COc1c2c(c(OC)c3ccccc13)C(=O)C1=C(CC=CC1)C2=O
inactive: [1] 4% | [2] 18.4% | [3] -8.6% | [4] -10.1% | [5] 14.6% | [6] 40.1%

CC(=O)Nc1ccc(S(=O)(=O)O)c(OC(C)=O)c1
inactive: [1] 20.8% | [2] -7.2% | [3] 9.85% | [4] -11.8% | [5] 7.35% | [6] 19.1%

COc1ccc(/C=C2/C/C(=C/c3ccc(OC)cc3)C2=O)cc1
inactive: [1] 14.2% | [2] 9.25% | [3] 10.2% | [4] 7.2% | [5] 4.65% | [6] 15%

CCCOC(=O)CCCC(=O)N(C(C)C)C(C)C
inactive: [1] -12.3% | [2] -2.7% | [3] 12.2% | [4] -29.5% | [5] 21.9% | [6] 4.65%

Cc1ccc(OC/C=C/CSc2ccc(Br)cc2)cc1
inactive: [1] 4.95% | [2] 4.75% | [3] 2.4% | [4] -2.4% | [5] -19.9% | [6] -24.9%

O=C1C=C(C2=CC(=O)c3cccc(O)c3C2=O)C(=O)c2c(O)cccc21
inactive: [1] -32.5% | [2] -13% | [3] -9.9% | [4] -46% | [5] -8.5% | [6] -4.7%

FC1=C(F)C2(F)C3CCC(O3)C2(F)C(Br)=C1F (stereo not given)
inactive: [1] -9.6% | [2] -3.3% | [3] 3.2% | [4] -1.35% | [5] -6.15% | [6] 4.5%

CCOC(=O)c1ccc(NCc2ccc(CNc3ccc(C(=O)OCC)cc3)cc2)cc1
inactive: [1] -35.4% | [2] -18.2% | [3] -36.2% | [4] -11.8% | [5] -21.4% | [6] -27%
